Source: PubChem BioAssay
Shown are actives, neighbours in structure and some others; about 11% of the full set was active somewhere.
USP30 block – blocks human USP30 ubiquitin-rhodamine cleavage; 47,000 tested, 5.3% active; inhibition, % at 25 µM; AID 1645860; purified USP30, Ub-rhodamine cleavage fluorescence
USP17 block – inhibitors of human USP17 deubiquitinase; A8MUK1; purified USP17, Ub-rhodamine cleavage fluorescence, 3 h; inhibition, % at 50 µM; 47,000 tested, 6.5% active; AID 1645855
USP28 block – human USP28 deubiquitinase inhibition; Q96RU2; inhibition, % at 25 µM; purified USP28, Ub-rhodamine cleavage fluorescence, 30 min; AID 1645857; 47,000 tested, 3% active
OTUD3 inh – blocks human OTUD3 ubiquitin-rhodamine cleavage | purified OTUD3, Ub-rhodamine fluorescence, 2 h | inhibition, % at 25 µM | 47,000 tested, 0.7% active
Active calls of the source: *; i = inactive; x = not tested or not shown. Cut-off read from the data, not from the text of the source: active = inhibition above about 30%; inactive = the rest.

SMILES	USP30 block	USP17 block	USP28 block	OTUD3 inh
N=C1C(c2nc3ccccc3s2)=C(O)CN1Cc1ccc(F)cc1	18	51*	-19	-1
CSCC[C@H](NC(=O)C1(c2ccc(F)cc2)CCCC1)c1nnc2ccccn12	-5	-4	-6	-1
c1ccc2c(-c3nc(C4CC4)no3)nnc(NC3CCCCC3)c2c1	33*	1	17	8
COc1ccccc1N1CCn2c(nc3cc(NS(C)(=O)=O)ccc32)C1	8	40*	0	0
CCC(=O)Nc1nc2ccc(NC(=O)Cc3ccc(OC)c(OC)c3)cc2s1	4	36*	-4	-3
O=C(O)C1CCN(Cc2c(-c3ccc4c(c3)OCO4)nc3ccccn23)CC1	-62	-21	-25	-19
COc1ccc(NC(=O)CCC(=O)N2CCC(C(=O)O)CC2)cc1	10	8	2	4
Cc1ccc(-c2c(C(=O)NCc3ccccc3F)oc(=O)c3ccccc23)cc1	20	9	21	8
CN1Cc2ccccc2CN2CCN(S(=O)(=O)c3cccnc3)CC2C1 (stereo not drawn)	4	2	-1	1
CN1CCCC12CCCN(C(=O)c1ccc(Cl)cc1)C2 (stereo not drawn)	-3	-4	-11	-8
COc1cccc2cc(C(=O)Nc3nc(-c4ccncc4)cs3)oc12	31*	31*	15	32*
O=C(C1CCC1)N1CCC(c2nc3c(nnn3Cc3c(F)cccc3Cl)c(=O)[nH]2)CC1	6	-5	-8	-10
O=C(CCn1c(=O)c2ccccc2n(Cc2cc(=O)n3ccccc3n2)c1=O)NCCc1ccc(Cl)cc1	61*	48*	16	25
COc1ccc(N(CC(=O)Nc2cccc(F)c2)S(=O)(=O)c2ccc(OC)c(OC)c2)cc1	51*	36*	20	22
COc1ccc2nc(C(=O)N3CCN(c4cccc(C)c4C)CC3)cn2n1	-2	2	2	9
O=C(NC1CC1)c1cc(=O)[nH]c2c(Cl)cccc12	-12	0	-8	-1
c1cncc(-c2cnc3sc(NC4CCCCC4)nn23)c1	25	35*	12	11
O=C(c1cc(-c2ccccc2)nn1-c1ccccc1)N1CCN(C(=O)C2CCCO2)CC1 (stereo not drawn)	37*	9	14	5
CCOC(=O)C1(Cc2cc(-c3cccc(F)c3)no2)CCN(CC)CC1	-27	-14	-9	-17
O=S(=O)(NCc1csc2ccc(Cl)cc12)c1cccc2cccnc12	29	6	10	11
O=C(Cn1c(=O)c2ccccc2n(CC(=O)Nc2ccc(F)c(Cl)c2)c1=O)NCc1ccco1	45*	62*	39*	49*
O=C1CC(=O)Nc2cc(S(=O)(=O)NCc3ccc(Cl)cc3)ccc2N1	18	5	3	5
CCCCCCCCCCCCCC/C=C/C(O)C(=O)NC(CO[C@@H]1O[C@@H](CO)[C@@H](O)[C@H](O)[C@@H]1O)C(O)/C=C/CC/C=C(\C)CCCCCCCCC (stereo partly drawn)	2	0	-8	-4
CN(C)c1ccc(-c2noc(C(=O)NCc3ccncc3)n2)cc1	31*	10	26	14
Cn1c(CCNC(=O)Cc2cccc(Cl)c2)nc2cccnc21	i	-172	-234	-163
SMILES	USP30 block	USP17 block	USP28 block	OTUD3 inh
Cc1ccc(Nc2nc3c(S(=O)(=O)c4ccccc4)nnn3c3ccccc23)c(C)c1	29	24	-3	-18
Cc1nc(-c2cnccn2)n(CC(=O)Nc2cccc(C#N)c2)c(=O)c1C	3	-1	0	-3
Cn1c(=O)c(C(CO)CCO)nc2c(OCc3ccccc3)nc(N)nc21 (stereo not drawn)	-6	6	-5	4
Cc1nc(NC2CC2)sc1C(=O)NC1CCCC1	-49	1	-5	7
Cc1ccc(-c2cc3c(=O)n(Cc4noc(CN5CCC(C)CC5)n4)ccn3n2)cc1	38*	3	12	-9
CCN1CCCC1CNC(=O)Cn1ncn2nc(-c3ccc(OC)cc3)cc2c1=O (stereo not drawn)	-13	17	-7	0
O=C(Cn1cnc2sc(-c3ccccc3)cc2c1=O)N(Cc1ccccc1F)C1CC1	35*	34*	31*	8
O=C(Cc1ccccc1F)N1CCC(c2[nH]nc3nccnc23)CC1	6	-9	-2	-1
O=C(COc1ccc(N2CC(C(=O)NCc3ccccc3)CC2=O)cc1)Nc1ccccc1Cl (stereo not drawn)	52*	56*	12	13
c1ccc2c(-c3nc(C4CC4)no3)nnc(NCc3ccncc3)c2c1	29	53*	4	6
CC(C)OCCCn1c(=O)c2ccccc2n2c(CCC(=O)NCCc3c[nH]c4ccccc34)nnc12	28	37*	18	17
O=C(Nc1ccccc1Sc1ncc(-c2ccc(Cl)cc2)cn1)c1ccco1	24	52*	14	7
Cc1ccc(S(=O)(=O)Nc2ccccc2SCCS(=O)(=O)c2ccc(Cl)cc2)cc1	51*	24	28	26
COc1cc(C2C3=C(CC(c4ccccc4)CC3=O)Nc3ccccc3N2C(=O)C2CC2)cc(OC)c1OC (stereo not drawn)	12	45*	0	6
O=C(Nc1ccccc1Cl)c1ncoc1-c1cccs1	3	-12	0	-7
CCOC(=O)c1nn(-c2ccc(F)cc2)c2c1CCCCC2	13	12	36*	8
CC(C)C(=O)N1CCc2[nH]c3ccc(Cl)cc3c2C1	-257	-65	-44	-58
O=C(NCCc1ccc2c(c1)OCCO2)c1cc(S(=O)(=O)N2CCCCC2)ccc1N1CCCC1	-12	-1	-7	-13
N=c1sccn1CC(=O)Nc1ccc(Oc2ccccc2)cc1	10	1	37*	5
CCC1Oc2ccc(C(=O)c3ccco3)cc2N(CC(=O)NC2CC2)C1=O (stereo not drawn)	-18	-12	-15	-13
O=C(COc1ccc(F)cc1)Nc1cnc(-c2ccc(Cl)cc2)nc1	35*	74*	23	16
CCOC(=O)c1sc2nc(CN3CCCC3)[nH]c(=O)c2c1C	-420	-60	-98	-87
COc1ccc(Cn2nnc(C(=O)NC3CCCCC3)c2-n2cccc2)cc1	11	48*	42*	22
Cc1oc(-c2[nH]ncc2C(=O)N(C)C)cc1S(=O)(=O)Nc1ccccc1	30*	13	14	13
C[C@@H](NC(=O)c1ccc2c(c1)OCO2)c1nc2cc(-c3ccccc3F)ncn2n1	15	17	14	11
O=C(NCc1ccco1)C(=O)Nc1ccc(F)c(Cl)c1	-11	35*	-12	-9
O=C(NCc1ccccc1Cl)c1ccc(-c2nnc(-c3ccccc3)o2)cc1	36*	62*	8	16
CCc1ccc(NC(=O)C2Nc3ccccc3S(=O)(=O)N2)cc1 (stereo not drawn)	46*	41*	22	12
COc1ccc(C(=O)N2CCC(c3nc4c(nnn4Cc4cc(C)ccc4C)c(=O)[nH]3)CC2)cc1	30*	36*	26	7
O=C(Nc1cc(Cl)ccc1O)c1ccc(Cn2cnc3ccccc3c2=O)cc1	-8	45*	-2	-3
